GALK inh – qHTS Assay for Inhibitors of Human Galactokinase (GALK) | Potency, µM (series often up to 57.5 µM), hits mostly inhibitors | 270,000 compounds, 0.007% hits | P51570 | Purified GALK, Kinase-Glo residual ATP luminescence
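GALK at 5 nM final was combined with compound, 35 uM ATP and 100 uM galactose in HEPES pH8.0 with MgCl2 and DTT. The reaction ran one hour at room temperature before luminescent ATP detection.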
VDR inhibitor – Inhibitors of the vitamin D receptor (VDR): qHTS; VDR-SRC2-3 peptide fluorescence polarization, 2 h; Potency, µM, actives largely listed as inhibitors; 400,000 compounds, 0.93% hits
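Fluorescence polarization assay measuring small-molecule disruption of VDR binding to the coregulator peptide SRC2-3. Compounds were pin-transferred (23 nl) into the reagent mix and incubated 2 h at room temperature before reading.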
USP2a block – qHTS Assay for Inhibitors of Ubiquitin-specific Protease USP2a Using CHOP2 as the Reporter. USP2 core, Ub-CHOP2 coupled fluorogenic reporter, 485/531. AID 463254, 2010. 330,000 compounds, 0.01% hits. Potency, µM (series often up to 38.3 µM), actives largely listed as inhibitors
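Deubiquitinase activity read as fluorescence (485/531 nm) after Ub-CHOP2 cleavage activates the enterokinase reporter on its substrate; USP2 core 10nM, Ub-CHOP2 and substrate 25nM each, 30min compound preincubation then 60min RT; data normalized to NEM, curves fitted.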
PLK1 PBD block – qHTS for Inhibitors of PLK1-PDB (polo-like kinase 1 - polo-box domain): Primary Screen. Serine/threonine-protein kinase PLK1 (Homo sapiens), P53350. Plk1 PBD binding of FITC phosphopeptide, fluorescence polarization. Potency, µM, most hits filed as inhibitors. 360,000 compounds, 2.8% hits. AID 720504, 2013; note: series mostly up to about 57 µM; nearly all actives have a fitted effect of over 65% in size
FBPA coupling cs – qHTS Assay for Inhibitors of Fructose-1,6-bisphosphate Aldolase from Giardia Lamblia: Coupling assay counterscreen; coupling enzyme system counterscreen, AmpLite Red fluorescence; activity change, negative = inhibition, % at 58.2 µM, hits read low; 290,000 compounds, 0.67% hits; AID 2472, 2010; in the data active = activity change below about -30%
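Fluorescence at 525 nm excitation and 598 nm emission measured inhibition of the coupled detection system without aldolase. Compounds (at 57.5 uM final) were preincubated 10 min at room temperature with coupling enzyme reagent before a 20 min substrate/AmpLite Red step.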
USP1 inh – Inhibitors of USP1/UAF1: Primary Screen | Ubiquitin carboxyl-terminal hydrolase 1 (Homo sapiens), O94782 | recombinant USP1/UAF1, Ub-Rhodamine cleavage fluorescence | Potency, µM (highest dose often 57.1 µM), hits mostly inhibitors | 390,000 compounds, 0.23% hits | AID 743255, 2014; note: nearly all actives have a fitted effect of over 60% in size
Target sequence (O94782 whole entry, looked up): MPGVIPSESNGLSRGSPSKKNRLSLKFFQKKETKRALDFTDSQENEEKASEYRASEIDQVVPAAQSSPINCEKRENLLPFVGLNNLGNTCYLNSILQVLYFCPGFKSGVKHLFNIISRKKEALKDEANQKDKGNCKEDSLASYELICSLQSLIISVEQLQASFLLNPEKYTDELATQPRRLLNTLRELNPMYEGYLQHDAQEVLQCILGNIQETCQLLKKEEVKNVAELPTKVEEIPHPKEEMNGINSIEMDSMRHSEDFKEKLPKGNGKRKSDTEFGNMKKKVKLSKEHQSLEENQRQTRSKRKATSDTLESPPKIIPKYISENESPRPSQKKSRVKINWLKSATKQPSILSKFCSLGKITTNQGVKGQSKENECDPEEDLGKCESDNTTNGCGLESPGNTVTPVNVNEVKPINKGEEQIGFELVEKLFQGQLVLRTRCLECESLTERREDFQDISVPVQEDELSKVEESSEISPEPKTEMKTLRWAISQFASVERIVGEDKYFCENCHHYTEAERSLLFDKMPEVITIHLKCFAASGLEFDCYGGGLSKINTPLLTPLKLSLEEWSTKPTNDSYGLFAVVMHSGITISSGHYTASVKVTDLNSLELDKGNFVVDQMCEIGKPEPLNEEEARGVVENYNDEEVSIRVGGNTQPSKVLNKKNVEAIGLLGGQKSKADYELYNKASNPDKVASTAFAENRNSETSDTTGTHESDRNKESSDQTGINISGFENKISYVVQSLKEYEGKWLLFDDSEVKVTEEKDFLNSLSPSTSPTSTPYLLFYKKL
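1 nM enzyme complex + cpd, 15 min RT; start with Ub-Rho 150nM final; kinetic fluorescence ex 480/em 540, 6 reads q60 s. Buffer 50mM HEPES pH 7.8, 0.5mM EDTA, 0.1 mg/ml BSA, 1mM TCEP, 0.01% Tween-20.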
USP1-UAF1 confirm – Inhibitors of USP1/UAF1: Hit Validation in Primary Assay | shares compounds with VDR inhibitor | Ub-Rhodamine cleavage, fluorescence kinetic read | Potency, µM (top dose mostly 56.8 µM), actives largely listed as inhibitors | 50 compounds, 50% hits | AID 540327, 2011
VDR inh confirm – qHTS for Inhibitors of the vitamin D receptor (VDR): Hit Validation in Primary Screen; shares compounds with VDR inhibitor; AID 602199, 2012; VDR-coactivator inhibition assay, qHTS confirmation; 840 compounds, 89% hits; Potency, µM, usual class: inhibitors
VDR FP fluor – qHTS for Inhibitors of the vitamin D receptor (VDR): Hit Validation using a Fluorescein Assay. Potency, µM (series often up to 57.1 µM), usual class: inhibitors. 840 compounds, 48% hits. shares compounds with VDR inhibitor. AID 602200, 2012. VDR-coactivator binding, fluorescein fluorescence polarization
VDR bla – qHTS for Inhibitors of the vitamin D receptor (VDR): Hit Validation using a Beta-Lactamase Assay; Potency, µM (series often up to 46.1 µM), actives largely listed as inhibitors; 840 compounds, 23% hits; VDR beta-lactamase reporter cells, FRET ratio; cells co-treated with VDR agonist LG190178; AID 602202, 2012; shares compounds with VDR inhibitor
VDR viability – qHTS for Inhibitors of the vitamin D receptor (VDR): Hit Validation using a Cytotoxicity Assay. shares compounds with VDR inhibitor. cytotoxicity counter-screen, cell viability, qHTS. Potency, µM (series often up to 48.3 µM), hits mostly cytotoxic. 840 compounds, 18% hits; note: nearly all actives have a fitted effect of over 75% in size
Of the large screens only hits and unclear results are named; the others gave an inactive call (follow-up assays come after a bar, where shown). A selection: hits, their analogues and other compounds. The true share with any hit is near 3.2%. Unless noted, calls come from the whole dose curve; as a rule, active = well fitted curve in the direction sought with a large enough effect; inconclusive = small, poorly fitted or top-dose-only effect, or another doubt; inactive = no such curve, though single readings can be large; an effect the other way counts as inactive or inconclusive.

Fc1ccc(N=C2NN=C(c3cc(F)ccc3F)CS2)cc1	VDR inhibitor 31.6µM, PLK1 PBD block inconclusive, USP1 inh inconclusive | VDR inh confirm inconclusive | VDR FP fluor inconclusive | VDR bla inactive | VDR viability inconclusive
Cc1cc(C)c(NC(=O)CN(C)C(=O)CCN2C(=O)C3CCCCC3C2=O)c(C)c1 (stereo unspecified)	none (no result: GALK inh, VDR inhibitor, USP2a block, FBPA coupling cs)
CCOC(=O)c1[nH]cc(-c2ccccc2)c1N1CCOCC1	VDR inhibitor 22µM, PLK1 PBD block 5.3µM | VDR inh confirm 21 | VDR FP fluor inconclusive | VDR bla inactive | VDR viability inconclusive
O=S(=O)(c1ccc(N=C2NN=C(c3cc(F)ccc3F)CS2)cc1)N1CCOCC1	VDR inhibitor 1.58µM, PLK1 PBD block inconclusive, USP1 inh inconclusive | VDR inh confirm 2.51 | VDR FP fluor inconclusive | VDR bla inactive | VDR viability inconclusive
O=C(O)CCN1C(=O)C(=C2CCCCCC2)SC1=S	PLK1 PBD block inconclusive
O=C(OCc1cccc([N+](=O)[O-])c1)c1cccnc1Cl	none
CN(CCO)c1cc(Sc2nc3ccccc3s2)c2nonc2c1[N+](=O)[O-]	VDR inhibitor 25µM, PLK1 PBD block 1.9µM | VDR inh confirm 6.7 | VDR FP fluor 3.5µM | VDR bla inconclusive | VDR viability 3.2µM
Cc1[nH]n(-c2ncc(-c3ccc(Cl)cc3)s2)c(=O)c1C(c1ccc(Cl)cc1)C(C#N)C#N (stereo unspecified)	VDR inhibitor 50.1µM, PLK1 PBD block 9.47µM | VDR inh confirm 8.44 | VDR FP fluor 7.94µM | VDR bla inactive | VDR viability inactive
Cn1c(N)c(C(=O)Nc2ccc(-c3ccccc3)cc2)sc1=S	VDR inhibitor inconclusive, PLK1 PBD block 15µM | VDR inh confirm 18 | VDR FP fluor 22µM | VDR bla inconclusive | VDR viability inconclusive
CC(=O)OCCN(C)c1cc(SC(C)C)c2nonc2c1[N+](=O)[O-]	VDR inhibitor inconclusive, PLK1 PBD block inconclusive
Cn1c(N)c(C(=O)NCc2ccccc2Cl)sc1=S	VDR inhibitor inconclusive
Cc1ccc(C=Nc2ccc(N(C)C)cc2)o1	VDR inhibitor 1µM, USP1 inh inconclusive | VDR inh confirm 12 | VDR FP fluor inactive | VDR bla inactive | VDR viability inactive
N[C@@H](Cc1cc(-c2ccc(Cl)cc2Cl)cc(CP(=O)(O)O)c1O)C(=O)O	VDR inhibitor 45µM (no result: GALK inh, USP2a block, PLK1 PBD block, USP1 inh) | USP1-UAF1 confirm 42µM
COC(=O)c1sccc1NC(=O)/C=C/C(=O)O	none
CCOC(=O)C1=C(C)N=C2SC(C(=O)OC)=CC(=O)N2C1c1ccc(F)cc1 (stereo unspecified)	VDR inhibitor 22µM | VDR inh confirm 13 | VDR FP fluor inconclusive | VDR bla inactive | VDR viability inconclusive
O=C(CCN1CCN(c2ccccc2F)CC1)c1ccc(Br)cc1	VDR inhibitor 18µM, PLK1 PBD block 8.4µM | VDR inh confirm 17 | VDR FP fluor inconclusive | VDR bla inconclusive | VDR viability inconclusive
CCOC(=O)c1c(NC(=O)/C=C/C(=O)O)sc(C)c1-c1ccc(C)c(C)c1	VDR inhibitor inconclusive, PLK1 PBD block inconclusive
CCOc1ccc(N(CC)S(=O)(=O)N2CCCC(C(=O)Nc3cc(Cl)ccc3OC)C2)cc1 (stereo unspecified)	none (no result: GALK inh, USP2a block, PLK1 PBD block, FBPA coupling cs)
N/C(=N\OC(=O)/C=C/c1ccccc1)c1ccccn1	none
Nc1ccccc1Oc1ncc(C(F)(F)F)cc1Cl	none
O=C1C(Cl)=C(NC(=O)c2ccccc2)C(=O)C(Cl)=C1NC(=O)c1ccccc1	VDR inhibitor 35µM, PLK1 PBD block 1.3µM | VDR inh confirm 4.2 | VDR FP fluor inconclusive | VDR bla 3.7µM | VDR viability 12µM
O=C(Nc1nnc(CCc2ccccc2)s1)C1CCN(C(=O)c2ccco2)CC1	none (no result: GALK inh, USP2a block, PLK1 PBD block, FBPA coupling cs, USP1 inh)
CCN(CC)c1ccc(/C=C/C(=O)c2cccnc2)cc1	none
CN1C(=O)/C(=C/c2cccc([N+](=O)[O-])c2)C(=O)N1c1ccccc1	VDR inhibitor 31.6µM, PLK1 PBD block 2.38µM | VDR inh confirm 13.4 | VDR FP fluor inconclusive | VDR bla inactive | VDR viability inactive
CC(C(=O)Nc1nncs1)N1C(=O)C2C3C=CC(C3)C2C1=O (stereo unspecified)	VDR inhibitor inconclusive
O=C1CCCC/C1=C/Nc1cccc(C(F)(F)F)c1	none
CC1CCN(S(=O)(=O)c2cccc(S(=O)(=O)N3CCOCC3)c2)CC1	none
O=C(/C=C/c1ccccc1)Nc1cccc(S(=O)(=O)Nc2ccccc2F)c1	VDR inhibitor 11µM, PLK1 PBD block 1.2µM | VDR inh confirm 4.2 | VDR FP fluor inconclusive | VDR bla inactive | VDR viability inconclusive
Cc1ccc(NC(=O)C2CCN(c3nc4ccccc4[nH]3)CC2)cc1Cl	USP1 inh inconclusive (no result: GALK inh, USP2a block, PLK1 PBD block, FBPA coupling cs)
COc1ccccc1NC(=O)CCCCCN1C(=O)c2cccc([N+](=O)[O-])c2C1=O	none
O=C(Nc1nc2ccccc2[nH]1)c1ccc(F)c(S(=O)(=O)N2CCOCC2)c1	none
O=C(Nc1nccs1)c1ccc(-c2ccccc2Cl)o1	USP1 inh inconclusive

Screens as filed in PubChem.
